# MBD2 inh: inhibitors of MBD2 binding to methylated DNA, primary screen, biochemical, TR-FRET, DNA-binding domain, human; inhibition, % at 4.4 µM; 370,000 tested, 0.31% active; Methyl-CpG-binding domain protein 2 (Homo sapiens), Q9UBB5; MBD2 binding to methylated oligonucleotide; in the data active means inhibition above about 13%
# Rin1-Abl PPI inh: inhibitors of Rin1-Abl protein binding, primary screen, biochemical, TR-FRET; Tyrosine-protein kinase ABL1 (Homo sapiens) + Ras and Rab interactor 1 (Homo sapiens), …; inhibition, % at 7.35 µM; 360,000 tested, 0.4% active; in the data active means inhibition above about 5%, passing the limit was not always enough
# LEDGF integ inh: blockers of LEDGF/p75-dependent integrase strand transfer – biochemical, TR-FRET, high throughput, primary screen; HIV-1 integrase (with human LEDGF/p75); TR-FRET IN-LEDGF/p75 DNA integration, Eu/Cy5; inhibition, % at 3.7 µM; 370,000 tested, 0.64% active; AID 743269, 2014;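 active means inhibition above the screen-wide mean plus 3 SD, cut at about 13% in these data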;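 further: signal is the Cy5 over europium emission ratio at 671 and 618 nm; 0% = plate median of compound wells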
# Neddylation inh: inhibitors of cullin neddylation, primary screen, biochemical, TR-FRET, uHTS, NAE and Ubc12; 360,000 tested, 0.58% active; NEDD8-conjugating enzyme Ubc12 (Homo sapiens) + NEDD8-activating enzyme E1 regulatory …; calls only at 25 µM; in the data active means inhibition above about 36%
# proKLK7 act: proKLK7 zymogen activators, primary screen, biochemical, fluorescence intensity. purified proKLK7, EDANS-DABCYL substrate fluorescence; 100% is mature enzyme control, 0% vehicle. activation, % at 7 µM. 370,000 tested, 0.9% active. AID 652039, 2013;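 active means activation above the mean of all tested compounds plus 3 SD, computed per campaign excluding outliers beyond control limits, cut at about 13% in these data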
# UHRF1 binding: UHRF1 methylated DNA binding inhibitors, primary screen, counter-screen for MBD2 inhibitor project, biochemical, TR-FRET, human UHRF1, single concentration; E3 ubiquitin-protein ligase UHRF1 (Homo sapiens), Q96T88; UHRF1 binding to methylated oligo; inhibition, % at 4.4 µM; 370,000 tested, 0.75% active; in the data active means inhibition above about 21%;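 further: UHRF1 SRA domain binding a hemimethylated CpG hairpin DNA probe; 0% = median of test compound wells and 100% = reference inhibitor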
# proKLK7 act conf: proKLK7 zymogen activators, confirmation, biochemical, fluorescence intensity, triplicate | shares compounds with proKLK7 act | purified proKLK7, EDANS-DABCYL substrate fluorescence; scaled: vehicle 0, mature enzyme 100 | activation, % at 7 µM | 3,200 tested, 68% active | AID 686949, 2013;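 active means activation, as change over the incubation, above the mean of all tested compounds plus 3 SD, cut at about 13% in these data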
# EDANS interfere: EDANS-DABCYL substrate optical interference, artefact control for kallikrein-7 zymogen activator project, biochemical, fluorescence intensity, high throughput; AID 686952, 2013; shares compounds with proKLK7 act; no enzyme, 4 h; solvent 0%, active enzyme control 100%; activation, % at 7 µM; 3,200 tested, 80% active;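 active means activation above the all-compound mean plus 3 SD, ignoring values outside control-based bounds, cut at about 4.8% in these data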;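 further: value is the 4 h activation minus the activation read at time zero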
# EDANS interf: EDANS fluorescence interference in dose response, no enzyme | EC50, µM | 250 tested, 20% active | shares compounds with proKLK7 act | AID 720493 | EDANS-DABCYL peptide fluorescence interference;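 active means compounds that raise the fluorescence signal in this interference counterscreen, with EC50 at or below 10 µM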;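 further: intact quenched peptide substrate alone read at 355 nm excitation and 520 nm emission; signal is fluorescence gain from T0 to T4 after four hours at room temperature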
# Active calls of the source: *; i = inactive; / = no result given; + = active, no number. In the library only some 3.1% were active in any assay of this set; here they are far more common.
SMILES,MBD2 inh,Rin1-Abl PPI inh,LEDGF integ inh,Neddylation inh,proKLK7 act,UHRF1 binding,proKLK7 act conf,EDANS interfere,others
Cc1c(O)ccc2c(CC(=O)N[C@@H](Cc3ccc(O)cc3)C(=O)O)cc(=O)oc12,3.4,-1.0,1.2,/,39.5*,-4.2,64.6*,68.5*,
CN1CCN(CC(=O)c2ccccc2F)CC1,0.8,1.2,6.3,i,0.5,0.4,/,/,
FC(F)(F)c1cc(-c2ccccc2)nc2ncnn12,-3.8,-4.3,-1.8,i,0.5,-1.4,/,/,
Cc1ccc(-c2c(C(=O)N/N=C/c3ccc4c(c3)OCO4)nnn2-c2nonc2N)cc1,-5.5,-3.1,2.0,+,194.7*,-2.2,71.0*,75.0*,
C#CCn1c2ccccc2c(=O)n1C(C)CBr (configuration not stated),-0.9,/,0.8,/,0.6,11.3,/,/,
Cc1ccc(C)c(NC(=O)c2cc([N+](=O)[O-])cc([N+](=O)[O-])c2)c1,2.4,-0.4,-6.0,i,-0.4,2.0,/,/,
NC(=O)c1nsc(C(=O)N(c2ccccc2)C(C(=O)NC2CCCCC2)c2ccc(O)cc2)c1N (configuration not stated),-5.9,0.5,-4.2,i,12.8*,-0.8,5.2,30.9*,
Nc1cc2sc(-c3ccc(C(=O)O)cc3)nc2cc1Cl,-3.1,-2.0,-1.1,i,50.9*,-4.2,68.0*,74.8*,
C=C(C)COc1cc2oc(=O)c(CC(=O)N3C[C@H]4C[C@@H](C3)c3cccc(=O)n3C4)c(C)c2cc1Cl,0.9,-3.4,1.6,/,15.7*,0.0,24.0*,25.4*,
COCC(=O)N(Cc1ccccc1)c1ccccc1C(=O)Nc1cc(OC)ccc1OC,1.4,/,-3.6,/,-0.5,3.4,/,/,
COc1ccccc1Oc1coc2c(CN(C)C)c(O)ccc2c1=O,-2.5,-1.4,1.0,/,61.7*,2.1,63.5*,68.8*,
CCCCCCCCN1C(=O)[C@@H](CC(=O)N2CCN(C(=O)c3ccco3)CC2)C[C@@]2(C(=O)OC)C1=C[C@H](COCc1ccccc1)O[C@@H]2C,4.7,/,-2.3,/,1.5,0.8,/,/,
COc1cc(C2Nc3ccccc3C(=O)N2c2ccc(Cl)cc2)c(Cl)cc1OCC(=O)O (configuration not stated),-2.3,-0.9,0.2,/,22.5*,0.5,25.6*,27.2*,
O=c1oc2c(CN3CCCCC3)c(O)ccc2c2c1CCCC2,-2.1,-1.8,-3.4,/,62.3*,1.1,66.4*,70.3*,
COc1ccc(NC(=O)CSc2nnc3n2CCCCC3)cc1OC,-6.6,0.8,0.7,i,0.9,-0.2,/,/,
CCCCN(C(=O)c1cccc(N2C(=O)c3ccccc3C2=O)c1)c1c(N)n(CC(C)C)c(=O)[nH]c1=O,-2.2,-1.2,0.9,i,-0.4,0.5,/,/,
O=C1CC(N(O)c2ccccc2)C(=O)N1c1ccc(Cl)c(Cl)c1 (configuration not stated),-4.8,4.2,-1.2,i,33.9*,-7.0,459.4*,467.3*,
O=C(NCCCN1CCOCC1)c1cc(-c2ccco2)nc2ccccc12,7.4,4.5,7.5,/,62.5*,0.2,17.7*,30.2*,

# From PubChem
